A selection: hits, their analogues and other compounds. The true share with any hit is near 3.5%.
FBW7 act: human FBW7 E3 ligase activation, primary screen | AlphaScreen FBW7–phospho-cyclin E peptide binding, activator screen | normalized activity (activation), % at 26.1 µM | 650,000 tested, 0.13% active | AID 1259310; in the data active means normalized activity above about 1.9%;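 further: purified mutant Fbw7 with reduced substrate affinity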
TEAD-YAP inh: TEAD-YAP interaction inhibition | 640,000 tested, 1.4% active | AID 1259422 | inhibition, % at 9.12 µM | HEK-TIYL cells, TEAD-Gal4/YAP UAS-luciferase luminescence; in the data active means inhibition above about 32%;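 further: 0% = median of test compound wells and 100% = reference inhibitor wells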
MITF inh: inhibitors of human MITF. O75030. AlphaScreen MITF homodimerization, bead proximity signal. inhibition, % at 2.6 µM. 650,000 tested, 0.91% active; in the data active means inhibition above about 50%;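 further: 0% = vehicle wells with protein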
GPR151 ag: human GPR151 activation; Q8TDV0; PathHunter beta-arrestin GPR151 cells, luminescence; activation, % at 11.2 µM; 650,000 tested, 1% active; in the data active means activation above about 4.9%;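 further: 0% = median of compound wells and 100% = cells with positive control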
Target sequence (Q8TDV0 whole entry, looked up): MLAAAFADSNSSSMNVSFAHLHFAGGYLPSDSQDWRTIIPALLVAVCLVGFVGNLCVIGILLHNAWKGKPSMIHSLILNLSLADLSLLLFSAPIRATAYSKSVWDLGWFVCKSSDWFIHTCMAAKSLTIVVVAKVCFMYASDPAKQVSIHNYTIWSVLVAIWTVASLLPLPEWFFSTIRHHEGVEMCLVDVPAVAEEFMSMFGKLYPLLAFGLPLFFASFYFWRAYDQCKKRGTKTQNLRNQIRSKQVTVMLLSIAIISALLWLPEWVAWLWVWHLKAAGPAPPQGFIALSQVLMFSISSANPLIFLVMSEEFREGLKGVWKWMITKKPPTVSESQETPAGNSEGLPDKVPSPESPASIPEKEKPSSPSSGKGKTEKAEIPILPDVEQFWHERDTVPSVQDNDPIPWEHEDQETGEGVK
The depositor's hits bear a star.

SMILES | FBW7 act | TEAD-YAP inh | MITF inh | GPR151 ag
COc1cccc(CN(C)C(=O)c2cnc3cc(-c4cn[nH]c4)ccn23)c1 | 0 | 46* | -5 | -1
CCN(CC)c1ccc(N=Cc2c(O)[nH]c(=S)[nH]c2=O)cc1 | 0 | 6 | 51* | -1
O=C(N/N=C/c1ccc(/C=N/NC(=O)c2ccccc2O)cc1)c1ccccc1O | 0 | 59* | 16 | 0
Cc1ccc(CN(CC(=O)O)Cc2cn(-c3ccccc3)nc2-c2cccs2)cc1 | 0 | 60* | -5 | 1
CC1CCCN(C2=NC(=O)/C(=C\c3cccc(O)c3)S2)C1 (stereo unspecified) | 0 | -9 | -2 | -1
c1ccc2c(Nc3nc(Nc4ccc(N5CCOCC5)cc4)c4ncn(-c5ccsc5)c4n3)nccc2c1 | 0 | 73* | 16 | -1
C=C(C)CN1C(=O)NC(CC)(C2CCN(Cc3nc4ccccc4s3)CC2)C1=O (stereo unspecified) | 0 | -1 | -9 | 0
O=C(Nc1cc(Cl)ccc1N1CCOCC1)c1ccc(N2CCOCC2)c([N+](=O)[O-])c1 | -1 | -6 | -3 | -1
Cc1ccc(NC(=S)c2ccccn2)cc1 | 0 | 51* | 15 | -9
COc1ccc([N+](=O)[O-])cc1NC(=O)Nc1ccc(Br)cc1Cl | 0 | -5 | -22 | 0
N#CC(C#N)=C1C=C(C(C#N)C#N)c2ccccc21 | 0 | 3 | -9 | 0
N=C1/C(=C/c2cccn2-c2cc([N+](=O)[O-])ccc2Cl)C(=O)N=C2SC=CN12 | 0 | 36* | 8 | -1
CCOC(=O)c1cc[n+](CC(=O)c2cccc([N+](=O)[O-])c2)cc1 | 0 | 5 | 4 | -2
O=c1c2c(-c3ccccc3)csc2nc2c3ccccc3c(NCCCN3CCOCC3)nn12 | 1 | -4 | 19 | 0
CCc1nnc(NC(=O)c2ccccc2I)s1 | -2 | -32 | 0 | 0
Nc1ccc2c(c1)OC1(CCCC1)O2 | -1 | 94* | 11 | -1
O=c1c(O[C@@H]2O[C@H](CO)[C@@H](O)[C@H](O)[C@H]2O)c(-c2ccc(O)c(O)c2)oc2cc(O)cc(O)c12 | 0 | -2 | 61* | 1
COC(=O)COc1ccc2oc(=O)c(-c3ccc(OC)c(OC)c3)c(C)c2c1 | 0 | 1 | -8 | -1
COc1ccc(/C=C/C(=O)Nc2ccc(OC(C)C)cc2)cc1 | 0 | -23 | -1 | 2
Cc1[nH]n(-c2ccccc2)c(=O)c1/C=N/Nc1nncc(-c2ccccc2)n1 | 0 | 42* | -22 | 1
COc1ccc(C(=O)n2c(=S)nc3cccc(C)n32)cc1 | 0 | 11 | -2 | 2
Cn1nnc(NC(=O)c2cccc3ccccc23)n1 | 0 | 10 | 7 | 1
O=C(O)/C=C/c1cccc(-c2cnc3ccc(NCCCO)nn23)c1 | -1 | -8 | -19 | 0
COc1ccc([C@@H]2Nc3c(C)ccc(Cl)c3[C@@H]3C=CC[C@@H]32)cc1[N+](=O)[O-] | 0 | 9 | 9 | 1
CC(C)(C)Cc1nc(-c2ccc([N+](=O)[O-])cc2)no1 | 0 | -9 | -4 | 0
SMILES | FBW7 act | TEAD-YAP inh | MITF inh | GPR151 ag
COc1cc([N+](=O)[O-])ccc1NC(=O)Cn1c2ccccc2c(=O)c2ccccc21 | 0 | 2 | -4 | -1
COC(=O)c1ccccc1NC(=O)c1ccc(C(C)C)cc1 | 0 | -12 | 0 | 2
C=CCc1ccccc1OCC(O)Cn1c(C)nc2ccccc21 (stereo unspecified) | 0 | 40* | 3 | 4
Brc1cccc(C2C=C(c3ccccc3)Nc3ncnn32)c1 (stereo unspecified) | 0 | 27 | 15 | -1
COc1ccc(CNC(=O)c2cc(-c3cn[nH]c3)ccc2NC(=O)C2COc3ccc(OC)cc3C2)cc1 (stereo unspecified) | 0 | -8 | 9 | 0
Cc1nnc(N/N=C/c2ccccc2)[nH]c1=O | 0 | -4 | -7 | 0
CCOc1ccc(-n2c(=S)sc3c(=O)n(-c4ccccc4)c(SCc4nc5ccccc5[nH]4)nc32)cc1 | 1 | 2 | -4 | -3
COc1ccc(C(=O)/C(=C\c2ccc(C)o2)c2nc3ccccc3o2)cc1 | 0 | 38* | 3 | -1
COC(=O)c1c(C)oc2c1cc(NS(=O)(=O)c1ccc(OC)cc1)c1ccccc12 | 0 | 51* | 2 | -1
